Fold increase and outcome data for 25 molecules are collected here from PubChem BioAssay AID1956 (SRMLSC, 2009).

Molecules are shown by their SMILES. In all, about 220,000 compounds went through this assay and about 10 (0.005%) were called active. Cut-off read from the data, not from the text of the source: active = maximum fold increase above about 1.5; inconclusive = no clear call, values can overlap the other calls; inactive = below that; tested in PC3 cells. A selection follows.

The nature of this assay: enhancers of HSV replication in host cells, fold increase, host cell viability (AID 1956). As to conditions: HSV replication augmentation in cells; fold increase: measured here: primary screen fold increase 10 uM, at 10 µM, stronger effect = higher value; maximum fold increase: at 0.098 µM, stronger effect = higher value; viability: measured here: host cell viability series, at 25 µM, stronger effect = lower value.
Regarding `CC(C)n1c(=S)[nH]c2cc(C(F)(F)F)ccc21`, the fold increase was 1.02 and the outcome was inactive.
Taken in the same sequence, the figures for `COc1cccc(Nc2nnc(SCC(=O)N3CC(=O)Nc4ccccc43)s2)c1` were 1 and “inactive”.
As to `CCc1nnc(SCc2cccc(F)c2)nc1CC`, the fold increase amounted to 1.19 and the result was inactive.
As to `CC1(C)CC[C@]2(C(=O)O)CC[C@]3(C)C(=CCC4[C@@]5(C)CC[C@H](O)C(C)(C)C5[C@H](O)C[C@]43C)[C@@H]2C1` (stereo not given in full), the fold increase came to 0.82 and the outcome was inactive.
Taken in the same sequence, the figures for `COC(C[C@@H](O)C[C@@H](O)[C@H](C)OCc1ccccc1)OC` were 1.01 and “inactive”.
As to `COC(=O)c1cc(=O)n(-c2c(Cl)cc(C(F)(F)F)cc2Cl)[nH]1`, the fold increase is 0.98 and the result was inactive.
Regarding `S=c1[nH]nc(-c2cc(-c3ccccc3)n[nH]2)n1/N=C/c1c2ccccc2cc2ccccc12`, the fold increase worked out at 0.83 and the result was inactive.
The like results for `Cc1cc(C)nc(NC(=O)/C=C/c2ccc(Cl)cc2)n1` were, in that order, 0.99 and “inactive”.
On to `S=C(NNC(=S)NC1CC2C=CC1C2)NC1CC2C=CC1C2` (stereo not given), for which the fold increase is 0.93 and the outcome was inactive.
Regarding `CCCCN1C(N)=NC[C@@H]1CC1CCCCC1`, the fold increase came out at 0.8 and the result was inactive.
The like results for `C=CCC1(C(=O)N(C)Cc2ccccc2)CCN(C(=O)OC(C)(C)C)CC1` were, in that order, 0.96 and “inactive”.
Regarding `NC(=O)C1=C[C@@H](c2csc3ccccc23)C[C@@H](OCc2ccc(CO)cc2)O1`, the fold increase is 0.78 and the result was inactive.
With `COC(C[C@H](O)CC(=O)[C@@H](C)OCc1ccccc1)OC`, the fold increase came out at 0.76 and the result was inactive.
The like results for `CCCOc1ccc(Cl)cc1Nc1nc(NCCO)nc(N2CCCC2)n1` were, in that order, 0.59 and “inactive”.
On to `CC1(c2nnc(-c3ccncc3)o2)CC(c2cccnc2)=NO1` (stereo not given), for which the fold increase stood at 0.69 and the result was inactive.
Taken in the same sequence, the figures for `Cc1cc(Cl)ccc1NNC(=O)c1snnc1C` were 1.06 and “inactive”.
On to `CCC1(CC)C(=O)C2=C3C1[C@H](C(=O)OC)C=C(C(=O)OC)C[C@H]3[C@H]1C(=O)N(Cc3ccccc3)C(=O)[C@H]1[C@H]2C` (stereo not given in full), for which the fold increase turned out to be 0.96 and the outcome was inactive.
Taken in the same sequence, the figures for `CCC(C)N1C(=S)SC(C)(C)C1N(O)C(=O)NC1CCCCC1` (stereo not given) were 0.99 and “inactive”.
Taken in the same sequence, the figures for `NC(=O)CC(NC(=O)Cc1cccc2ccccc12)c1ccc(NCc2cc(F)ccc2F)c([N+](=O)[O-])c1` (stereo not given) were 0.77 and “inactive”.
The like results for `CC1(C)C=Cc2c(ccc3c2OC[C@@H](c2ccc(O)cc2O)C3)O1` were, in that order, 0.67 and “inactive”.
Take `Nc1nc(O)c(CC(=O)O)s1`: the fold increase was determined as 1.21 and the result was inactive.
Regarding `Clc1ccc2nc(-c3ccccc3)nc(C(Cl)Cl)c2c1`, the fold increase worked out at 0.64 and the result was inactive.
On to `CCCCN1C(N)=NC[C@@H]1Cc1ccccc1`, for which the fold increase turned out to be 0.87 and the outcome was inactive.
The like results for `Cc1nnc(SC(C(=O)c2ccccc2)c2ccccc2)[nH]c1=O` (stereo not given) were, in that order, 0.88 and “inactive”.
Turning to `CN1CCc2nc(SC(C(=O)O)c3ccccc3)c(C#N)c(-c3cccs3)c2C1` (stereo not given), the fold increase is 0.99 and the outcome was inactive.
